38 compounds from PubChem BioAssay can be followed below.

Values without a mark were called inactive. The source made the active and inactive calls.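 How the source made its calls, unless noted: active means NADPH fluorescence slope more negative than the mean of all samples by about 3 SD, 99.7% confidence; inactive means the rest.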

Alpha-2C adrenergic receptor (Homo sapiens), sequence (P18825 whole entry, looked up): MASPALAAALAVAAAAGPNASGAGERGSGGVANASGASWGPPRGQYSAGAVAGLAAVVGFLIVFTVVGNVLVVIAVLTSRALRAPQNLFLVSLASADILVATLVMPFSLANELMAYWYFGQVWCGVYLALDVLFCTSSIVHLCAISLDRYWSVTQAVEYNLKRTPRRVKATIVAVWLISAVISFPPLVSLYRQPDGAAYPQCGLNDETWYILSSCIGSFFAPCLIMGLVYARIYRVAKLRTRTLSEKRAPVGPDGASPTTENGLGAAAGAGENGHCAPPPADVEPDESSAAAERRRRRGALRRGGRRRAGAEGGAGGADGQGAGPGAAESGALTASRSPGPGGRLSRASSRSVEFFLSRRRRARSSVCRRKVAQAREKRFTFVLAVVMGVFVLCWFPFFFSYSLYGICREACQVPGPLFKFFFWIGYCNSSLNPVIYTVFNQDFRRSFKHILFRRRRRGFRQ
Voltage-gated potassium channel subunit beta-2 (Rattus norvegicus), sequence (P62483 whole entry, looked up): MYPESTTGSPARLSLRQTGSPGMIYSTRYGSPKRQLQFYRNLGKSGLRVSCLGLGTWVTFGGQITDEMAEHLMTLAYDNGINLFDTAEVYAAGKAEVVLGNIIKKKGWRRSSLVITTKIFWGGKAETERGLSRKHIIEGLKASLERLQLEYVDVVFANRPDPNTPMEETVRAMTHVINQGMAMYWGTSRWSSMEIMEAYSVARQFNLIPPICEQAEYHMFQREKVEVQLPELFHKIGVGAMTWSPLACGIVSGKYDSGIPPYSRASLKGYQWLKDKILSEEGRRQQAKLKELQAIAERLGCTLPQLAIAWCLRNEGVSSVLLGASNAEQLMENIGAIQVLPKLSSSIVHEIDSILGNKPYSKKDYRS

One experiment has as its target Voltage-gated potassium channel subunit beta-2 (Rattus norvegicus) (UniProt P62483). In words: KvBeta positive modulators, primary screen, biochemical, NADPH fluorescence (AID 623).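 Further: fluorescence intensity change per second fitted from 20 to 320 s.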 The following applies: Recombinant KvBeta, NADPH fluorescence decrease slope, 10 min; at 10 µM; active compounds read low.
For `c1ccc(C2CC3CC(c4ccco4)N2O3)cc1` (stereo unspecified), the NADPH fluorescence slope is -2.8e-05.
On the same count and under the same terms, for `C(#CCN1CCOCC1)COCC#Cc1ccccc1` the value was -5e-05; for `CN1CCN(c2c[nH]c(=O)[nH]c2=O)CC1`, -3.4e-05; for `CC(C)CC12CN3CCN(CC(C3)/C1=N/O)C2`, -1.4e-05.
On the same count and under the same terms, under `CCCCOc1ccc(CN2CCN(CCO)CC2)cc1` stands -0.00013; under `CC(C)C(=O)c1cn(Cc2ccccc2C#N)c2ccccc12`, 3.6e-05.
For `Cc1ccc2nc(N3CCN(C)CC3)[nH]c2c1`, the NADPH fluorescence slope was 4.2e-05.
The same measure, in the same setting: for `COc1ccc(CC2C(=O)NC(=O)NC2=O)c(OC)c1` the value was 5.3e-05; for `N#Cc1ccccc1Cn1cc(C(=O)C2CC2)c2ccccc21`, -7.2e-05.
In the case of `CC(C)(C)C(O)C(Oc1ccc(Cl)cc1)n1cncn1` (stereo unspecified), the NADPH fluorescence slope is -2.7e-05.
Same read-out and setting: for `O=C(CCCOc1ccc(Cl)cc1Cl)N1CCC2(CC1)OCCO2` the value was -4.9e-05; for `COc1ccc(CCn2c(O)c(C=NCCCN(C)C)c(=O)[nH]c2=O)cc1OC`, -2.8e-05; for `COC(=O)CC1(Cc2ccccc2)C(=O)NC(=O)NC1=O`, -2.7e-05.
Same read-out and setting: for `Cc1ccc(CC2C(=O)N(C)C(=O)N(C)C2=O)s1` the value was -4.3e-05.
Same read-out and setting: under `Cc1oc2ccc(OC(=O)N(C)C)cc2c1C(=O)OC(C)C` stands -3.3e-05; under `CCn1nc(-c2ccccc2)nc2c(=O)n(C)c(=O)nc1-2`, 1.4e-06.
Regarding `O=c1[nH]c(=O)n(-c2ccc(F)cc2)c(O)c1C=Nc1ccccc1N1CCCC1`, the NADPH fluorescence slope is 1.9e-06.
On to `O=C(c1sc2ccccc2c1Cl)N1CCC2(CC1)OCCO2`, for which the NADPH fluorescence slope was 3e-05.
Still for that read-out and setting: for `CCn1c(C)c(C(=O)O)c2cc(OC)ccc21` the value was -2.5e-05; for `Cc1cc(C)c(C(=O)CN2CCOCC2)c(C)c1`, -0.000154.
On the same count and under the same terms, under `COC(=NC1CCCC1)C(O)c1c[nH]c2ccccc12` (stereo unspecified) stands -2.7e-05; under `CN1C(=O)C(Cc2cccc3ccccc23)C(=O)N(C)C1=O`, -4.8e-05; under `CCCCn1c(C)c(C(=O)OCC)c2c(CN3CCOCC3)c(O)ccc21`, -2.7e-05.
Same read-out and setting: for `CN1C(=O)N(C)C(=O)C2(Cc3ccccc3N3CCOCC32)C1=O` (stereo unspecified) the value was 3.8e-05.
For the compound `CCOc1cccc(N2C(=O)CC(=O)NC2=O)c1`, the NADPH fluorescence slope was -1.6e-06.
Same read-out and setting: under `Nc1ccnn1C1CCNCC1` stands 2.9e-05; under `COc1ccc(CN2CCN(c3ccccc3F)CC2)c(OC)c1`, 4.4e-05; under `CCCNS(=O)(=O)c1ccc(OCC(=O)N2CCN(Cc3ccccc3)CC2)cc1`, -7e-05.
Same read-out and setting: for `CC1(C)Cc2c(sc3c2C(=O)NC(c2cccnc2)N3)CO1` (stereo unspecified) the value was -3.1e-05; for `CC(=NCCCN1CCOCC1)c1c(O)n(-c2ccccc2C)c(=O)[nH]c1=O`, -3.5e-05; for `COc1ccc(CC[n+]2cc(/N=C(\C)[O-])on2)cc1OC`, 6e-06.
On the same count and under the same terms, for `C=CCn1c(O)c(C(C)=Nc2ccc(N(CC)CC)cc2)c(=O)[nH]c1=O` the value was 2.3e-05.
Take `Cc1ccc(Cn2c(C)c3cnn(CC(=O)N4CCC5(CC4)OCCO5)c(=O)c3c2C)cc1`: the NADPH fluorescence slope was -6.2e-05.
Still for that read-out and setting: under `COC(=O)c1cncn1C(C)c1ccccc1` (stereo unspecified) stands -2.9e-05.
For the compound `CCN(CC)CCN=Cc1c(O)n(CCC2=CCCCC2)c(=O)[nH]c1=O`, the NADPH fluorescence slope is -1.2e-05.
On to `CC1=C(C(=O)N2CCC3(CC2)OCCO3)C2(CCC(C)CC2)OC1=O` (stereo unspecified), for which the NADPH fluorescence slope was -4.4e-05.
Consider `CCN1CCN(Cc2cc(Br)cc(OC)c2O)CC1`, for which the NADPH fluorescence slope was -4e-05.
On the same count and under the same terms, under `O=C(NC1(C(F)(F)F)Oc2ccc(Cl)cc2O1)N1CCC2(CC1)OCCO2` (stereo unspecified) stands -9.9e-05.

The next experiment concerns the target Alpha-2C adrenergic receptor (Homo sapiens) (UniProt P18825). In words: modulators of alpha2C/GIRK thallium flux, primary screen, cell-based, HEK293 alpha2C/GIRK1/2 (AID 624;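 active means fluorescence slope after compound addition differing from the mean of all screened samples at 99.7% confidence, in either direction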;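 further: slope of fluorescence ratio to pre-addition baseline per second over 15 to 24 s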). The note with it: thallium flux BTC fluorescence, at 10 µM, actives lie on both sides.
In the case of `c1ccc(C2CC3CC(c4ccco4)N2O3)cc1` (stereo unspecified), the slope is 0.00573.
The same measure, in the same setting: for `C(#CCN1CCOCC1)COCC#Cc1ccccc1` the value was 0.00639; for `CN1CCN(c2c[nH]c(=O)[nH]c2=O)CC1`, 0.00648.
On the same count and under the same terms, under `CC(C)CC12CN3CCN(CC(C3)/C1=N/O)C2` stands 0.00751; under `CCCCOc1ccc(CN2CCN(CCO)CC2)cc1`, 0.00523; under `CC(C)C(=O)c1cn(Cc2ccccc2C#N)c2ccccc12`, 0.00712.
On the same count and under the same terms, for `Cc1ccc2nc(N3CCN(C)CC3)[nH]c2c1` the value was 0.00535; for `COc1ccc(CC2C(=O)NC(=O)NC2=O)c(OC)c1`, 0.00731.
Regarding `N#Cc1ccccc1Cn1cc(C(=O)C2CC2)c2ccccc21`, the slope is 0.00467.
Take `CC(C)(C)C(O)C(Oc1ccc(Cl)cc1)n1cncn1` (stereo unspecified): the slope is 0.00646.
On to `O=C(CCCOc1ccc(Cl)cc1Cl)N1CCC2(CC1)OCCO2`, for which the slope is 0.0028.
The same measure, in the same setting: under `COc1ccc(CCn2c(O)c(C=NCCCN(C)C)c(=O)[nH]c2=O)cc1OC` stands 0.00426; under `COC(=O)CC1(Cc2ccccc2)C(=O)NC(=O)NC1=O`, 0.00355; under `Cc1ccc(CC2C(=O)N(C)C(=O)N(C)C2=O)s1`, 0.00411.
Same read-out and setting: under `Cc1oc2ccc(OC(=O)N(C)C)cc2c1C(=O)OC(C)C` stands 0.00801.
Consider `CCn1nc(-c2ccccc2)nc2c(=O)n(C)c(=O)nc1-2`, for which the slope was -0.00207 (active).
As to `O=c1[nH]c(=O)n(-c2ccc(F)cc2)c(O)c1C=Nc1ccccc1N1CCCC1`, the slope is 0.00376.
Consider `O=C(c1sc2ccccc2c1Cl)N1CCC2(CC1)OCCO2`, for which the slope was 0.00266.
Same read-out and setting: for `CCn1c(C)c(C(=O)O)c2cc(OC)ccc21` the value was 0.00472; for `Cc1cc(C)c(C(=O)CN2CCOCC2)c(C)c1`, 0.00628.
On the same count and under the same terms, for `COC(=NC1CCCC1)C(O)c1c[nH]c2ccccc12` (stereo unspecified) the value was 0.00519; for `CN1C(=O)C(Cc2cccc3ccccc23)C(=O)N(C)C1=O`, 0.00658.
On the same count and under the same terms, under `CCCCn1c(C)c(C(=O)OCC)c2c(CN3CCOCC3)c(O)ccc21` stands 0.00475.
For the compound `CN1C(=O)N(C)C(=O)C2(Cc3ccccc3N3CCOCC32)C1=O` (stereo unspecified), the slope is 0.00653.
For the compound `CCOc1cccc(N2C(=O)CC(=O)NC2=O)c1`, the slope was 0.00568.
The same measure, in the same setting: under `Nc1ccnn1C1CCNCC1` stands 0.00512; under `COc1ccc(CN2CCN(c3ccccc3F)CC2)c(OC)c1`, 0.00736.
The same measure, in the same setting: under `CCCNS(=O)(=O)c1ccc(OCC(=O)N2CCN(Cc3ccccc3)CC2)cc1` stands 0.00533; under `CC1(C)Cc2c(sc3c2C(=O)NC(c2cccnc2)N3)CO1` (stereo unspecified), 0.00356.
For `CC(=NCCCN1CCOCC1)c1c(O)n(-c2ccccc2C)c(=O)[nH]c1=O`, the slope was 0.00474.
Same read-out and setting: under `COc1ccc(CC[n+]2cc(/N=C(\C)[O-])on2)cc1OC` stands 0.00583; under `C=CCn1c(O)c(C(C)=Nc2ccc(N(CC)CC)cc2)c(=O)[nH]c1=O`, 0.00389; under `Cc1ccc(Cn2c(C)c3cnn(CC(=O)N4CCC5(CC4)OCCO5)c(=O)c3c2C)cc1`, 0.0048.
The same measure, in the same setting: for `COC(=O)c1cncn1C(C)c1ccccc1` (stereo unspecified) the value was 0.0055.
On the same count and under the same terms, under `CCN(CC)CCN=Cc1c(O)n(CCC2=CCCCC2)c(=O)[nH]c1=O` stands 0.00557; under `CC1=C(C(=O)N2CCC3(CC2)OCCO3)C2(CCC(C)CC2)OC1=O` (stereo unspecified), 0.00593; under `CCN1CCN(Cc2cc(Br)cc(OC)c2O)CC1`, 0.00663.
For the compound `O=C(NC1(C(F)(F)F)Oc2ccc(Cl)cc2O1)N1CCC2(CC1)OCCO2` (stereo unspecified), the slope was 0.00493.
